The values below come from PubChem BioAssay (Tox21).

Experiment [1] can be described thus: Nuclear factor erythroid 2-related factor 2/antioxidant responsive element (Nrf2/ARE) small molecule agonists: qHTS cell viability counter screen in human keratinocytes (AID 1919968; active means well fitted curve in the direction sought with a large enough effect in the repeat runs; an effect the other way counts as inactive or inconclusive; further: nearly all actives have a fitted effect of over 55% in size; further: potency means the concentration at half of the fitted maximal effect). A digest of the protocol: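 Cytotoxicity was multiplexed with the Nrf2/ARE luciferase assay in the same wells. Stably transfected HaCaT keratinocytes were treated with test compounds for 23 h at 37 C. Cell viability was then measured by CellTiter-Fluor fluorescence.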
(In qHTS, concentration-response curves come from the screen itself.)

A short description of experiment [2]: Nuclear factor erythroid 2-related factor 2/antioxidant responsive element (Nrf2/ARE) small molecule agonists: luciferase reporter gene qHTS assay in human keratinocytes (AID 1919969). Further: nearly all actives have a fitted effect of over 35% in size. Further: potency means the concentration at half of the fitted maximal effect. A general note: In a reporter assay the amount or activity of a reporter protein is the signal.
For experiment [3], the target named is Gonadotropin-releasing hormone receptor (Homo sapiens) (UniProt P30968). Briefly: Human gonadotropin-releasing hormone receptor (GnRHR) small molecule agonists, calcium flux assay in GnRHR-HEK293 cells (AID 1920063). Further: nearly all actives have a fitted effect of over 35% in size. Further: potency means the concentration at half of the fitted maximal effect. The essentials:
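Agonist activity was measured as intracellular calcium flux in HEK293 cells engineered to stably express human GnRHR. After dye loading for 1 hour at 37 C, compounds in DMSO were added and fluorescence was followed for 3 minutes.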
A general note: Calcium flux is commonly read through the fluorescence of an indicator in the cells.

Experiment [4] addresses KiSS-1 receptor (Homo sapiens) (UniProt Q969F8). Kind of experiment: Human kisspeptin (KISS1R) small molecule agonists, calcium flux assay in KISS1R-HEK293 cells (AID 1920064; active means well fitted curve in the direction sought with a large enough effect in the repeat runs; an effect the other way counts as inactive or inconclusive). The essentials:
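Agonist activity is monitored as intracellular calcium rise in engineered HEK293 cells carrying human KISS1R. Cells are dye-loaded for 1 h at 37 C before compound addition, and fluorescence is recorded for 3 min.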

Experiment [5] in a line: G protein-coupled receptor (GPCR) small molecule agonists, calcium flux assay: HEK293 wild type cell line counter screen (AID 1920065). The essentials:
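Seed cells, incubate 18 h (37 C, 5% CO2); add calcium dye, 1 h at 37 C; pin-transfer compounds, ATP control or DMSO; read fluorescence 480/540 nm each second for 3 min.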

Experiment [6] is described as follows: p53 small molecule agonists, cell-based qHTS assay with human liver microsomes (AID 1963577).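 Further: p53 response element beta-lactamase reporter cells with liver microsomes plus NADPH.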 A digest of the protocol:
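Metabolically competent format: test substances, human liver microsomes and NADPH (both 0.5 mg/mL final) incubated with p53RE-bla cells 16 h at 37 C. Beta-lactamase reporter signal then quantified by fluorescence.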

Experiment [7] can be described thus: p53 small molecule agonists, cell-based qHTS assay with rat liver microsomes (AID 1963578). A digest of the protocol: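 Each plate received p53RE-bla cells, then compound, then rat liver microsomes and NADPH (both 0.5 mg/mL final). Plates were held 16 h at 37 C, and beta-lactamase activity was detected with LiveBLAzer over 2 h.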
Experiment [8] can be described thus: p53 small molecule agonists, cell-based qHTS assay with human liver microsomes: qHTS cell viability counter screen (AID 1963579). Further: nearly all actives have a fitted effect of over 45% in size. A digest of the protocol: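 Tox21 library compounds, delivered from DMSO stocks, were tested on p53RE-bla cells together with 0.5 mg/mL human liver microsomes and 0.5 mg/mL NADPH (final) over 16 h at 37 C; CellTiter-Glo luminescence served as the cytotoxicity measure.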

The nature of experiment [9]: p53 small molecule agonists, cell-based qHTS assay with rat liver microsomes: qHTS cell viability counter screen (AID 1963580). Further: nearly all actives have a fitted effect of over 45% in size. A digest of the protocol: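 Cytotoxicity counter screen: intracellular ATP measured by CellTiter-Glo luminescence in the same wells as the beta-lactamase reporter read, on HCT-116 p53RE-bla cells exposed 16 h at 37 C to compounds with rat liver microsomes and NADPH, each 0.5 mg/mL final.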

The nature of experiment [10]: cAMP Responsive Elements (CRE) small molecule antagonists, cell-based qHTS assay (AID 1963591; active means well fitted inhibition curve with a large enough effect in the signal ratio in the repeat runs, not every such curve was filed as active; the % refers to the signal ratio). A digest of the protocol: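 Cells (CRE-bla HEK 293T, DMEM with 10% dialyzed FBS and 25 mM HEPES) are seeded and incubated 18 h. Compounds are added with NKH477 agonist at 0.25 uM final for 3 h, then FRET substrate for 2 h.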
Experiment [11] addresses Beta-2 adrenergic receptor (Homo sapiens) (UniProt P07550). Kind of experiment: Adrenergic beta2 receptor (ADRB2) small molecule antagonists, cell-based qHTS assay (AID 1963592). Further: series mostly up to about 92 µM; nearly all actives have a fitted effect of over 50% in size. The essentials: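 Assay format: CHO-ADRB2 cells, 18-20hr seeding at 37C/5% CO2, then compound plus 1nM isoproterenol agonist mix for 0.5hr RT. Homogeneous time-resolved fluorescence cAMP detection after 1hr, expressed as 665/615 nm ratio.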

Experiment [12] has as its target D(2) dopamine receptor (Homo sapiens) (UniProt P14416). Kind of experiment: Dopamine D2 receptor (DRD2) small molecule agonists, cell-based qHTS assay (AID 1963594). Further: nearly all actives have a fitted effect of over 35% in size. A digest of the protocol: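 HEK293 cells stably expressing human DRD2, pre-treated with PDE inhibitor Ro20-1724 (0.1 mM final) and compound 10 min at room temperature, then stimulated with NKH477 (200nM […]) for 30 min. cAMP read by HTRF (665/620 nm).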

Experiment [13] has the same target. Briefly: Dopamine D2 receptor (DRD2) small molecule antagonists, cell-based qHTS assay (AID 1963595; active means well fitted inhibition curve with a large enough effect in the signal ratio in the repeat runs, with a control signal flat; the % refers to the signal ratio). A digest of the protocol: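 HEK293 cells stably expressing DRD2 were preincubated with 0.1 mM Ro20-1724, then with compound for 10 min at room temperature. Cells were stimulated with 200 nM NKH477 plus 12 nM quinpirole for 30 min, and cAMP was read by HTRF.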

Experiment [14] is described as follows: p53 small molecule agonists, cell-based qHTS assay: qHTS cell viability counter screen (AID 1963581). Further: nearly all actives have a fitted effect of over 45% in size. A digest of the protocol: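 Viability was counter-screened in parallel with the p53 agonist reporter by measuring intracellular ATP luminescence in the same HCT-116 p53RE-bla wells after 16 h compound treatment at 37 C.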
Experiment [15] is described as follows: p53 small molecule agonists, cell-based qHTS assay (AID 1963582; active means well fitted activation curve with a large enough effect in the signal ratio in the repeat runs, not every such curve was filed as active; the % refers to the signal ratio). A digest of the protocol: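 Cells carrying a p53-responsive bla reporter are treated with test compounds for 16 h at 37 C; beta-lactamase activity is then detected with LiveBLAzer B/G FRET substrate after 2 h at room temperature.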
The target of experiment [16] is 5-hydroxytryptamine receptor 2A (Homo sapiens) (UniProt P28223). Kind of experiment: 5-hydroxytryptamine receptor 2A (HTR2A) small molecule antagonists, cell-based qHTS assay (AID 1963586). Further: nearly all actives have a fitted effect of over 45% in size. A digest of the protocol:
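CHO cells stably expressing human HTR2A were plated for 18 h at 37 C, then loaded with calcium dye for 1 h. Compounds were preincubated 5 min at room temperature before DOI (4 nM solution) was added. Kinetic fluorescence was read for 3 min.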

Experiment [17] has the same target. Briefly: 5-hydroxytryptamine receptor 2A (HTR2A) small molecule agonists, cell-based qHTS assay (AID 1963587). Further: nearly all actives have a fitted effect of over 30% in size. Further: potency means the concentration at half of the fitted maximal effect. The essentials: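 CHO cells stably expressing human HTR2A, plated 18 h, loaded with calcium dye 1 h at 37 C. Agonist mode: compounds added and intracellular calcium fluorescence recorded kinetically for 2 min at 1 sec intervals.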
Experiment [18] concerns the target Muscarinic acetylcholine receptor M1 (Homo sapiens) (UniProt P11229). Kind of experiment: Cholinergic receptor muscarinic 1 (CHRM1) small molecule antagonists, cell-based qHTS assay (AID 1963588). Further: nearly all actives have a fitted effect of over 40% in size. Further: potency means the concentration at half of the fitted maximal effect. A digest of the protocol: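 Compounds were tested at 15 concentrations in three independent runs. Dye-loaded CHRM1-CHO cells were exposed 5 min at room temperature before stimulation by acetylcholine added at 50nM. Intracellular calcium was read kinetically on FDSS for 3 min.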

For experiment [19] the target is unchanged. Briefly: Cholinergic receptor muscarinic 1 (CHRM1) small molecule agonists, cell-based qHTS assay (AID 1963589). Further: nearly all actives have a fitted effect of over 35% in size. Further: potency means the concentration at half of the fitted maximal effect. The essentials: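 Cells were plated and incubated 18 h at 37 C/5% CO2, loaded with calcium dye for 1 h at 37 C, then treated with compounds in DMSO. Fluorescence was recorded kinetically at 1 sec intervals.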
Experiment [20] can be described thus: cAMP Responsive Elements (CRE) small molecule agonists, cell-based qHTS assay (AID 1963590). A digest of the protocol:
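Cells carrying a CRE-driven beta-lactamase reporter (HEK 293T) are seeded, incubated overnight (18 h), and treated with test compounds for 3 h at 37 C; reporter activity is then detected with a FRET substrate after 2 h at room temperature.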

Several values for one entry are separate records, joined by “and”; a condition that tells them apart may be missing. Identical values can stand only once. Results filed as inconclusive are left out. Where a structure was tested more than once in an assay, its records may differ in their call. Activity calls are given as the source filed them. Unless noted, the call rests on the fitted dose curve.

Chain of Muscarinic acetylcholine receptor M1 (Homo sapiens) (P11229 whole entry, looked up): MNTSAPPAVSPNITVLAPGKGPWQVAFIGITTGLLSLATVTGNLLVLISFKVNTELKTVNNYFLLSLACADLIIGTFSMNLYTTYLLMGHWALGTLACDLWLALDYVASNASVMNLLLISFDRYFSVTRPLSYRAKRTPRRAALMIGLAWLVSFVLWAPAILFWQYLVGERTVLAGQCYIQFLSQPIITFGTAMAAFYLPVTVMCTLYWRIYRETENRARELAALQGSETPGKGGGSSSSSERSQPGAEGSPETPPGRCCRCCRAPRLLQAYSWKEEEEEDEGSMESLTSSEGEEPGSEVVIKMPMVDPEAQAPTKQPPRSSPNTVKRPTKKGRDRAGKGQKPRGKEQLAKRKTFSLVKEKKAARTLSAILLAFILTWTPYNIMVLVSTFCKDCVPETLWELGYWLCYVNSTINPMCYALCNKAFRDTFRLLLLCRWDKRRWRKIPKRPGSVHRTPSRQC
Chain of KiSS-1 receptor (Homo sapiens) (Q969F8 whole entry, looked up): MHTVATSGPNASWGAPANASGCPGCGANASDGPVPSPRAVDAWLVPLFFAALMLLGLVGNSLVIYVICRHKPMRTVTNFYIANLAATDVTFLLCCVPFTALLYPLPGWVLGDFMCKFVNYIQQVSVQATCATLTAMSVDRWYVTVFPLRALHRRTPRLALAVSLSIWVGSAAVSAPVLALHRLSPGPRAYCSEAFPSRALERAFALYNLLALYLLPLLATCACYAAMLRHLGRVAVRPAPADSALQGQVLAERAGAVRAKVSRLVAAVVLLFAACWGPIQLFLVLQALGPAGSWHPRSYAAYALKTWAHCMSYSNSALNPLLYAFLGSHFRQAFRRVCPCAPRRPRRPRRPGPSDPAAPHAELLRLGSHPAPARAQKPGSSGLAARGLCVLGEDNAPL
Chain of 5-hydroxytryptamine receptor 2A (Homo sapiens) (P28223 whole entry, looked up): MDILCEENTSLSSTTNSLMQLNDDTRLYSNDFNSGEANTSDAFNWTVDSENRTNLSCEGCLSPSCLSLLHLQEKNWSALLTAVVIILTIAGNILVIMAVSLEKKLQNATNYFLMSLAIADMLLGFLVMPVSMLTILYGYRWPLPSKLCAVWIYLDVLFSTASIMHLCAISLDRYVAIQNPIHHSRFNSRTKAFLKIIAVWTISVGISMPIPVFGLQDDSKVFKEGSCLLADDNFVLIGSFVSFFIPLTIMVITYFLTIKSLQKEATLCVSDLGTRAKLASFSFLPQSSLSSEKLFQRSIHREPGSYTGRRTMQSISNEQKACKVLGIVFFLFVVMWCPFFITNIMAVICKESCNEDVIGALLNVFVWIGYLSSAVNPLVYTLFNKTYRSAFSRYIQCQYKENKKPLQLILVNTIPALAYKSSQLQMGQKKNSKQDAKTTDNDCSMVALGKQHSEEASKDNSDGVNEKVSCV
Chain of Gonadotropin-releasing hormone receptor (Homo sapiens) (P30968 whole entry, looked up): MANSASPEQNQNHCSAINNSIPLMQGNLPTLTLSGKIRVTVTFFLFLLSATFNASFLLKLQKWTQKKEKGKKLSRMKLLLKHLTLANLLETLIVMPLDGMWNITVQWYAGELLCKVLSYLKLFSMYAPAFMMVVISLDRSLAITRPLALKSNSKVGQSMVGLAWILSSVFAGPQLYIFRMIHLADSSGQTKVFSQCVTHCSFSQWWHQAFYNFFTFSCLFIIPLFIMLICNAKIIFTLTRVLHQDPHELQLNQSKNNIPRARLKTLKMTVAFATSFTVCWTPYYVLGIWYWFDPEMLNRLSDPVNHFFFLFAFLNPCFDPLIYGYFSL
Chain of D(2) dopamine receptor (Homo sapiens) (P14416 whole entry, looked up): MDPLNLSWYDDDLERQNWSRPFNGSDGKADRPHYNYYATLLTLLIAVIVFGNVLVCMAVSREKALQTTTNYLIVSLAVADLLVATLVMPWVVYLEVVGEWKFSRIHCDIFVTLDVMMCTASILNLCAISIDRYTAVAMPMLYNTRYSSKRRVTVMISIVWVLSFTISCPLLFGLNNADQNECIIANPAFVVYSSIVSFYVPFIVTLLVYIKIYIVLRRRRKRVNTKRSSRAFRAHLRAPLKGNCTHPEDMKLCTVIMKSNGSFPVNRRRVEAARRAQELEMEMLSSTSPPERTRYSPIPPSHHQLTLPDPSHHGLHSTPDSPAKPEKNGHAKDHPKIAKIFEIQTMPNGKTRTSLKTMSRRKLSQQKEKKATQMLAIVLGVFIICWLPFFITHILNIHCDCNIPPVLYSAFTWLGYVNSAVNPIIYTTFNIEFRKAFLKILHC
Chain of Beta-2 adrenergic receptor (Homo sapiens) (P07550 whole entry, looked up): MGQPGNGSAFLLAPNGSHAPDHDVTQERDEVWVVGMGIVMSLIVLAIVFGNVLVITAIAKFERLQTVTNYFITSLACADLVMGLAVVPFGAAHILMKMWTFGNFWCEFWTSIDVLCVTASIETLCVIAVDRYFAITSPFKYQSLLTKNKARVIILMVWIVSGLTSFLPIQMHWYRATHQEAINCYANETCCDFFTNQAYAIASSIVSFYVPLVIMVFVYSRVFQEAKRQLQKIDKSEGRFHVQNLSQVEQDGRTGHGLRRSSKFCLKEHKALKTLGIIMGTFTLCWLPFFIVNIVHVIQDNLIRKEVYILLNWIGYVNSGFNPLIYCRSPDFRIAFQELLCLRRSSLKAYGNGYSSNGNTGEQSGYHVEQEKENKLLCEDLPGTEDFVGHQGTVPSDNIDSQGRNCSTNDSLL

Regarding `C[C@]12CC[C@H]3[C@@H](CCC4=CC(=O)CC[C@@H]43)[C@@H]1CC[C@@H]2O`, the Potency result in [1], in experiment [2], in [3], in experiment [4], in experiment [5] and in experiment [6] was “inactive” throughout. Moreover, the Potency result in experiment [7], in experiment [8], in [9], in experiment [10], in experiment [11] and in experiment [12] was “inactive” in each case. The Potency result in [13] is “inactive”.

Consider `Cc1cccc([N+](=O)[O-])c1`, for which the Potency result in [1], in experiment [2], in experiment [3], in experiment [4], in experiment [5] and in experiment [6] was “inactive” in each case. For the same compound, the Potency result in experiment [7], in [9], in experiment [14], in experiment [15], in experiment [16] and in [17] was “inactive” in each case. Moreover, the Potency entry in [18], in experiment [19], in experiment [20], in [10], in [11] and in experiment [12] was “inactive” each time. In addition, the Potency entry in [13] is “inactive”.

Take `COC(C)(C)CCCC(C)C/C=C/C(C)=C/C(=O)OC(C)C` (stereo unspecified): the Potency entry in experiment [1], in [3], in experiment [4], in experiment [5], in experiment [6] and in experiment [7] was “inactive” each time. The Potency result in experiment [9], in experiment [14], in experiment [15], in experiment [16], in [17] and in [19] was “inactive” throughout. For the same compound, the Potency result in [20], in [10], in [11], in experiment [12] and in [13] was “inactive” throughout. Besides, the Potency in experiment [2] was 47.8 µM (active); in experiment [18] it was 3.3 nM (active) and inactive.

`O=C1c2ccccc2C(=O)N1SC(Cl)(Cl)Cl`: the Potency in experiment [1] was 24 µM (active); in experiment [2], 15.1 µM (active) and 7.7 µM (active); in experiment [3] it was 38.9 µM (active); in experiment [17], 54.2 µM (active) and 43.6 µM (active); in experiment [19], 49 µM (active). Also, the Potency entry in [4], in experiment [5], in experiment [6], in [7], in experiment [8] and in [14] was “inactive” in each case. Besides, the Potency entry in experiment [18], in experiment [20], in [11], in [12] and in [13] was “inactive” in each case.

`CN(C)C(=O)Nc1cccc(C(F)(F)F)c1`: the Potency entry in [1], in [2], in experiment [3], in experiment [4], in experiment [5] and in experiment [6] was “inactive” throughout. Further, the Potency result in [7], in experiment [9], in experiment [14], in [15], in experiment [16] and in experiment [17] was “inactive” throughout. Besides, the Potency entry in experiment [18], in [19], in experiment [20], in [10], in experiment [11] and in experiment [12] was “inactive” each time. Also, in experiment [13], the Potency result is “inactive”.

For `Nc1cccc2ccccc12`, the Potency result in [1], in experiment [3], in experiment [4], in experiment [5], in [6] and in [7] was “inactive” throughout. Moreover, the Potency result in [8], in experiment [14], in experiment [15], in experiment [18], in experiment [19] and in experiment [20] was “inactive” each time. The Potency result in experiment [10], in experiment [11], in [12] and in [13] was “inactive” each time. The Potency entry in [2] was “inactive and 61.1 µM (active)”.

As for `CC(c1ccc(O)cc1)c1ccc(O)cc1`, the Potency entry in [1], in [3], in experiment [4], in experiment [5], in [6] and in experiment [7] was “inactive” each time. Besides, the Potency result in [8], in experiment [14], in [16], in experiment [17], in experiment [19] and in experiment [20] was “inactive” throughout. The Potency result in [10], in [11] and in experiment [12] was “inactive” in each case. Moreover, the Potency was 64.3 µM (active) and inactive in [2]; 15.7 µM (active) and inactive in [18].

Regarding `C[Si](Cn1cncn1)(c1ccc(F)cc1)c1ccc(F)cc1`, the Potency result in [1], in experiment [2], in [3], in experiment [4], in experiment [5] and in experiment [6] was “inactive” throughout. Besides, the Potency entry in [7], in [8], in experiment [9], in experiment [16], in experiment [17] and in [19] was “inactive” each time. Besides, the Potency entry in [10], in experiment [11] and in experiment [13] was “inactive” in each case. Also, the Potency in experiment [18] is 42.1 µM (active).
